# Experimental data reported in PubChem BioAssay AID1159580 (chemical genetic matrix, 2015).
# Hit rate of the full screen: of about 5,500 compounds, about 2,000 (36%) were called active. About 18% were inconclusive and are not listed. The list shows a part of the results. A number with no mark means an inactive call. No stated cut-off is given here; in the data, active means normalized growth mostly below about 0.91 (no sharp cut-off); inconclusive means no clear call, values can overlap the other calls; inactive means mostly above about 0.92.
# Assay: chemical genetic growth profiling, strain panel (AID 1159580);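 further: tested at 20 µM; growth read once vehicle control cultures reached saturation at 30 °C; 1 = growth at the plate median or of vehicle wells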
# Settings: growth OD
compound,measurement,setting,value
CC(=O)[C@H]1CCC2C3CC=C4C[C@@H](O)CC[C@]4(C)C3CC[C@@]21C (stereo partly specified),normalized growth,"S. cerevisiae deletion strains, locus YKL009W, strain mrt4, stronger effect = lower value",0.856 (active)
same,normalized growth,"S. cerevisiae deletion strains, locus YKL068W, stronger effect = lower value",1.01
same,normalized growth,"S. cerevisiae deletion strains, locus YKL085W, strain MDH1 (second series), stronger effect = lower value",0.982
same,normalized growth,"S. cerevisiae deletion strains, locus YKL085W, strain MDH1, stronger effect = lower value",0.982
same,normalized growth,"S. cerevisiae deletion strains, locus YKL160W, strain elf1, stronger effect = lower value",0.944
same,normalized growth,"S. cerevisiae deletion strains, locus YKL190W, strain CNB1, stronger effect = lower value",0.97
same,normalized growth,"S. cerevisiae deletion strains, locus YKR001C, strain vps1, stronger effect = lower value",0.991
same,normalized growth,"S. cerevisiae deletion strains, locus YKR026C, strain gcn3, stronger effect = lower value",1.01
same,normalized growth,"S. cerevisiae deletion strains, locus YKR091W, strain srl3, stronger effect = lower value",1.01
same,normalized growth,"S. cerevisiae deletion strains, locus YLL001W, strain dnm1, stronger effect = lower value",0.928
same,normalized growth,"S. cerevisiae deletion strains, locus YLL026W, stronger effect = lower value",0.912 (active)
same,normalized growth,"S. cerevisiae deletion strains, locus YLL041C, strain sdh2, stronger effect = lower value",0.999
same,normalized growth,"S. cerevisiae deletion strains, locus YLR027C, strain aat2, stronger effect = lower value",0.926
same,normalized growth,"S. cerevisiae deletion strains, locus YLR039C, strain RIC1, stronger effect = lower value",0.487 (active)
same,normalized growth,"S. cerevisiae deletion strains, locus YLR058C, strain SHM2, stronger effect = lower value",0.995
same,normalized growth,"S. cerevisiae deletion strains, locus YLR102C, strain apc9, stronger effect = lower value",1.03
same,normalized growth,"S. cerevisiae deletion strains, locus YLR113W, strain HOG1, stronger effect = lower value",1.01
same,normalized growth,"S. cerevisiae deletion strains, locus YLR221C, strain rsa3, stronger effect = lower value",0.923
same,normalized growth,"S. cerevisiae deletion strains, locus YLR258W, strain gsy2, stronger effect = lower value",0.961
same,normalized growth,"S. cerevisiae deletion strains, locus YLR262C, strain YPT6 (second series), stronger effect = lower value",0.456 (active)
same,normalized growth,"S. cerevisiae deletion strains, locus YLR262C, strain YPT6, stronger effect = lower value",0.532 (active)
same,normalized growth,"S. cerevisiae deletion strains, locus YLR268W, strain sec22, stronger effect = lower value",0.949
same,normalized growth,"S. cerevisiae deletion strains, locus YLR320W, strain mms22, stronger effect = lower value",0.646 (active)
same,normalized growth,"S. cerevisiae deletion strains, locus YLR330W, strain CHS5, stronger effect = lower value",1.02
same,normalized growth,"S. cerevisiae deletion strains, locus YLR342W, strain FKS1 (second series), stronger effect = lower value",0.896
same,normalized growth,"S. cerevisiae deletion strains, locus YLR342W, strain FKS1, stronger effect = lower value",0.915
same,normalized growth,"S. cerevisiae deletion strains, locus YLR357W, strain rsc2, stronger effect = lower value",1.09
same,normalized growth,"S. cerevisiae deletion strains, locus YLR370C, strain arc18, stronger effect = lower value",0.987
same,normalized growth,"S. cerevisiae deletion strains, locus YLR371W, strain rom2, stronger effect = lower value",1.02
same,normalized growth,"S. cerevisiae deletion strains, locus YLR384C, strain iki3, stronger effect = lower value",0.998
same,normalized growth,"S. cerevisiae deletion strains, locus YLR418C, strain cdc73, stronger effect = lower value",0.791 (active)
same,normalized growth,"S. cerevisiae deletion strains, locus YML016C, strain PPZ1, stronger effect = lower value",1
same,normalized growth,"S. cerevisiae deletion strains, locus YML032C, strain rad52, stronger effect = lower value",0.952
same,normalized growth,"S. cerevisiae deletion strains, locus YML120C, strain ndi1, stronger effect = lower value",0.934
same,normalized growth,"S. cerevisiae deletion strains, locus YML124C, strain tub3, stronger effect = lower value",1.04
same,normalized growth,"S. cerevisiae deletion strains, locus YMR058W, strain fet3, stronger effect = lower value",0.946
same,normalized growth,"S. cerevisiae deletion strains, locus YMR078C, strain ctf18, stronger effect = lower value",1.01
same,normalized growth,"S. cerevisiae deletion strains, locus YMR125W, strain sto1, stronger effect = lower value",0.988
same,normalized growth,"S. cerevisiae deletion strains, locus YMR129W, stronger effect = lower value",0.985
same,normalized growth,"S. cerevisiae deletion strains, locus YMR205C, strain PFK2, stronger effect = lower value",0.944
same,normalized growth,"S. cerevisiae deletion strains, locus YMR223W, strain ubp8, stronger effect = lower value",0.964
same,normalized growth,"S. cerevisiae deletion strains, locus YMR231W, strain pep5, stronger effect = lower value",1
same,normalized growth,"S. cerevisiae deletion strains, locus YMR263W, strain SAP30, stronger effect = lower value",0.979
same,normalized growth,"S. cerevisiae deletion strains, locus YMR307W, strain GAS1, stronger effect = lower value",1.19
same,normalized growth,"S. cerevisiae deletion strains, locus YNL067W, strain RPL9B, stronger effect = lower value",0.935
same,normalized growth,"S. cerevisiae deletion strains, locus YNL071W, strain lat1, stronger effect = lower value",0.716 (active)
same,normalized growth,"S. cerevisiae deletion strains, locus YNL128W, strain TEP1, stronger effect = lower value",1.01
same,normalized growth,"S. cerevisiae deletion strains, locus YNL153C, strain GIM3, stronger effect = lower value",0.948
same,normalized growth,"S. cerevisiae deletion strains, locus YNL183C, strain NPR1, stronger effect = lower value",0.866
same,normalized growth,"S. cerevisiae deletion strains, locus YNL209W, strain ssb2, stronger effect = lower value",0.983
same,normalized growth,"S. cerevisiae deletion strains, locus YNL233W, strain BNI4, stronger effect = lower value",0.93
same,normalized growth,"S. cerevisiae deletion strains, locus YNL248C, strain rpa49, stronger effect = lower value",0.899
same,normalized growth,"S. cerevisiae deletion strains, locus YNL250W, strain rad50, stronger effect = lower value",1
same,normalized growth,"S. cerevisiae deletion strains, locus YNL271C, strain bni1, stronger effect = lower value",1.02
same,normalized growth,"S. cerevisiae deletion strains, locus YNL298W, strain CLA4, stronger effect = lower value",0.999
same,normalized growth,"S. cerevisiae deletion strains, locus YNL307C, strain MCK1, stronger effect = lower value",0.649 (active)
same,normalized growth,"S. cerevisiae deletion strains, locus YNL322C, strain KRE1 (second series), stronger effect = lower value",1.03
same,normalized growth,"S. cerevisiae deletion strains, locus YNL322C, strain KRE1, stronger effect = lower value",1.01
same,normalized growth,"S. cerevisiae deletion strains, locus YNR049C, strain mso1, stronger effect = lower value",1.01
same,normalized growth,"S. cerevisiae deletion strains, locus YNR052C, strain pop2, stronger effect = lower value",0.992
same,normalized growth,"S. cerevisiae deletion strains, locus YOL006C, strain TOP1, stronger effect = lower value",0.68
same,normalized growth,"S. cerevisiae deletion strains, locus YOL012C, strain htz1",1.1
same,normalized growth,"S. cerevisiae deletion strains, locus YOL147C, strain pex11, stronger effect = lower value",1.02
same,normalized growth,"S. cerevisiae deletion strains, locus YOR001W, strain rrp6, stronger effect = lower value",0.904
same,normalized growth,"S. cerevisiae deletion strains, locus YOR061W, strain CKA2, stronger effect = lower value",0.991
same,normalized growth,"S. cerevisiae deletion strains, locus YOR069W, strain VPS5, stronger effect = lower value",1.01
same,normalized growth,"S. cerevisiae deletion strains, locus YOR070C, strain gyp1, stronger effect = lower value",0.956
same,normalized growth,"S. cerevisiae deletion strains, locus YOR080W, strain dia2, stronger effect = lower value",0.986
same,normalized growth,"S. cerevisiae deletion strains, locus YOR083W, strain WHI5, stronger effect = lower value",0.907
same,normalized growth,"S. cerevisiae deletion strains, locus YOR106W, strain vam3, stronger effect = lower value",0.927
same,normalized growth,"S. cerevisiae deletion strains, locus YOR136W, strain idh2, stronger effect = lower value",1.01
same,normalized growth,"S. cerevisiae deletion strains, locus YOR144C, strain elg1, stronger effect = lower value",1.03
same,normalized growth,"S. cerevisiae deletion strains, locus YOR184W, strain ser1, stronger effect = lower value",0.75 (active)
same,normalized growth,"S. cerevisiae deletion strains, locus YOR231W, strain MKK1, stronger effect = lower value",0.958
same,normalized growth,"S. cerevisiae deletion strains, locus YOR265W, strain rbl2, stronger effect = lower value",0.967
same,normalized growth,"S. cerevisiae deletion strains, locus YOR270C, strain vph1, stronger effect = lower value",0.783
same,normalized growth,"S. cerevisiae deletion strains, locus YOR290C, strain snf2, stronger effect = lower value",0.947
same,normalized growth,"S. cerevisiae deletion strains, locus YOR316C, strain cot1, stronger effect = lower value",1.03
same,normalized growth,"S. cerevisiae deletion strains, locus YPL051W, strain arl3, stronger effect = lower value",0.903 (active)
same,normalized growth,"S. cerevisiae deletion strains, locus YPL055C, strain LGE1, stronger effect = lower value",0.869
same,normalized growth,"S. cerevisiae deletion strains, locus YPL078C, strain atp4, stronger effect = lower value",0.898
same,normalized growth,"S. cerevisiae deletion strains, locus YPL106C, strain sse1, stronger effect = lower value",1.16 [resistant] (active)
same,normalized growth,"S. cerevisiae deletion strains, locus YPL240C, strain hsp82, stronger effect = lower value",1
same,normalized growth,"S. cerevisiae deletion strains, locus YPL241C, strain CIN2, stronger effect = lower value",1
same,normalized growth,"S. cerevisiae deletion strains, locus YPL256C, strain CLN2, stronger effect = lower value",1.02
same,normalized growth,"S. cerevisiae deletion strains, locus YPR119W, strain clb2, stronger effect = lower value",1.02
same,normalized growth,"S. cerevisiae deletion strains, locus YPR141C, strain kar3, stronger effect = lower value",1.05
same,normalized growth,"S. cerevisiae deletion strains, locus YPR163C, strain tif3, stronger effect = lower value",1.02
same,normalized growth,"S. cerevisiae deletion strains, locus YPR167C, strain met16, stronger effect = lower value",1.01
same,normalized growth,"S. cerevisiae deletion strains, strain wtn01, stronger effect = lower value",0.948
same,normalized growth,"S. cerevisiae strains, strain wild type, stronger effect = lower value",0.962
